# Laboratory results as given in PubChem BioAssay.
# Unmarked numbers belong to inactive results. For some assays here: Measured potencies and affinities stand elsewhere. Active and inactive are the calls of the source. Unless noted, the rule behind the calls is not given here.
# Legend:
# [1] = antimalarial activity against Dd2 strain (AID 2302;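 active = growth inhibition above 50% at the single 2 µM test dose, taken to imply half-maximal potency below 2 µM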;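 note: 0% = DMSO untreated growth and 100% = chloroquine plus artemisinin killed control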); conditions: P. falciparum Dd2 in RBCs, LDH growth readout, 72 h; at 2 µM; active compounds read high
# [2] = human hepatoma cell viability loss – ATP luminescence, cytotoxicity control for P. falciparum antimalarial project, primary screen (AID 2303;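 active = inhibition above 50%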;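 note: 0% = DMSO wells and 100% = digitonin-killed cells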); conditions: HepG2 viability, 24-48 h, at 10 µM, active compounds read high
# [3] = molecular target: L-lactate dehydrogenase (Plasmodium falciparum (isolate CDC / Honduras)) (UniProt Q27743); experiment: PfLDH activity inhibition – cell lysate, 3D7 strain, counter-screen for P. falciparum growth inhibition project (AID 2304);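 note: 0% = vehicle and 100% = reference inhibitor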; conditions: P. falciparum 3D7 crude extract, LDH APAD/NBT absorbance; at 2 µM; active compounds read high
# [4] = inhibition of 3D7 malaria parasite growth – strain 3D7 (AID 2306);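 note: 0% = DMSO wells and 100% = chloroquine plus artemisinin control wells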; conditions: P. falciparum 3D7 erythrocytic growth, LDH absorbance, 72 h; at 2 µM; active compounds read high
# [5] = molecular target: Calcium-dependent protein kinase 1 (Plasmodium falciparum (isolate 3D7)) (UniProt P62344); experiment: PfCDPK1 kinase inhibitors, biochemical, TCAMS library (AID 1159585; cut-off not given, nearly all actives have IC50 up to about 0.98 µM;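 note: inhibitors leave more ATP so luminescence rises with inhibition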); conditions: recombinant PfCDPK1, Kinase-Glo ATP depletion luminescence
# [6] = molecular target: Plasmodium falciparum protein kinase 6 (PK6, PF3D7_1337100) (UniProt Q8IDW1); experiment: PfPK6 kinase inhibitors, biochemical, TCAMS library (AID 1159586); conditions: recombinant PfPK6, Kinase-Glo ATP depletion luminescence
# [7] = molecular target: Protein kinase 7 (PK7), Plasmodium falciparum 3D7 (PF3D7_0213400) (UniProt Q7YTF7); experiment: inhibition of Plasmodium PK7 catalytic activity – biochemical, TCAMS antimalarial set, Kinase-Glo luminescence (AID 1159587); conditions: recombinant PfPK7, Kinase-Glo ATP depletion luminescence
# [8] = molecular target: Calcium-dependent protein kinase 4 (Plasmodium falciparum (isolate 3D7)) (UniProt Q8IBS5); experiment: PfCDPK4 kinase inhibitors, biochemical, TCAMS library (AID 1159588; cut-off not given, nearly all actives have IC50 up to about 0.91 µM); conditions: recombinant PfCDPK4, Kinase-Glo ATP depletion luminescence
# Sequence of Calcium-dependent protein kinase 4 (Plasmodium falciparum (isolate 3D7)) (Q8IBS5 whole entry, looked up): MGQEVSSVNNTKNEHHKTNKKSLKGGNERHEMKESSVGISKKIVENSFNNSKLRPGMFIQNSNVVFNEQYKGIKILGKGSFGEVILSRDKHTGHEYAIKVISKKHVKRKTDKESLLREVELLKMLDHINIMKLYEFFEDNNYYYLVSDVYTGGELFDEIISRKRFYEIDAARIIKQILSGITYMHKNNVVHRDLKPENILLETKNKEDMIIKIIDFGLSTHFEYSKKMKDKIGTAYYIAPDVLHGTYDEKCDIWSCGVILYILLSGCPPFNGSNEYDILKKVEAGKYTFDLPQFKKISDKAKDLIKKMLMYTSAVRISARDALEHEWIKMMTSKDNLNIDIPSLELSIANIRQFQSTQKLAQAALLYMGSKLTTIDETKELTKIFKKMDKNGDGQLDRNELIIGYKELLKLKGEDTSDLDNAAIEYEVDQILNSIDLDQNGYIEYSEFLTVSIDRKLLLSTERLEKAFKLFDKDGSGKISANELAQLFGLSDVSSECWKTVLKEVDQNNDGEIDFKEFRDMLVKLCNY
# Sequence of L-lactate dehydrogenase (Plasmodium falciparum (isolate CDC / Honduras)) (Q27743 whole entry, looked up): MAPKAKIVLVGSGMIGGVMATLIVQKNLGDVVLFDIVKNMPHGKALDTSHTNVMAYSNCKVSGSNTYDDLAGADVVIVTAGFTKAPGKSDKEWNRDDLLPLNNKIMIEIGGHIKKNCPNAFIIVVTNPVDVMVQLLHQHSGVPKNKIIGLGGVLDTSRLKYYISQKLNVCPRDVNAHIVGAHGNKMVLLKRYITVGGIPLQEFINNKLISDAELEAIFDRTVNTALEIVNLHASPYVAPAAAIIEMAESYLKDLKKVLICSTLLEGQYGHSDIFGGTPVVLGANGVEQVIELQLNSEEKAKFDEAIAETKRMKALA
# Sequence of Plasmodium falciparum protein kinase 6 (PK6, PF3D7_1337100) (Q8IDW1 1-305): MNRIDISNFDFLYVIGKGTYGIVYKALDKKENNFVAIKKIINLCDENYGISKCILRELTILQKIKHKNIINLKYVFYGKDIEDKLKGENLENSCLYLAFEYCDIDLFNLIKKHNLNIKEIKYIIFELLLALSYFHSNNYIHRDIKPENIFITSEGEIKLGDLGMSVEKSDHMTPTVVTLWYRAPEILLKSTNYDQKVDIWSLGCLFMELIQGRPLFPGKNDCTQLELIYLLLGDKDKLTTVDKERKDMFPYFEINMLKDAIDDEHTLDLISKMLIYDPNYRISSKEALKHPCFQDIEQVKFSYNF
# Sequence of Protein kinase 7 (PK7), Plasmodium falciparum 3D7 (PF3D7_0213400) (Q7YTF7 1-343): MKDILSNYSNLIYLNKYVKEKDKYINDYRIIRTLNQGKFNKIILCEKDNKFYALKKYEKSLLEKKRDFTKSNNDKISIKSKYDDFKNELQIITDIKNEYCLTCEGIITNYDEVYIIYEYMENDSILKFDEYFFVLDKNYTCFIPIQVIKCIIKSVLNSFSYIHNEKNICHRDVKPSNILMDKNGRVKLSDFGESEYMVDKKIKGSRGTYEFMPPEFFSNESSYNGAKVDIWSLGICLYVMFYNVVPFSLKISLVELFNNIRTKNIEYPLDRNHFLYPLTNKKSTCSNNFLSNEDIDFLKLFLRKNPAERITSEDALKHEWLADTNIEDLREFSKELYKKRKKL
# Sequence of Calcium-dependent protein kinase 1 (Plasmodium falciparum (isolate 3D7)) (P62344 whole entry, looked up): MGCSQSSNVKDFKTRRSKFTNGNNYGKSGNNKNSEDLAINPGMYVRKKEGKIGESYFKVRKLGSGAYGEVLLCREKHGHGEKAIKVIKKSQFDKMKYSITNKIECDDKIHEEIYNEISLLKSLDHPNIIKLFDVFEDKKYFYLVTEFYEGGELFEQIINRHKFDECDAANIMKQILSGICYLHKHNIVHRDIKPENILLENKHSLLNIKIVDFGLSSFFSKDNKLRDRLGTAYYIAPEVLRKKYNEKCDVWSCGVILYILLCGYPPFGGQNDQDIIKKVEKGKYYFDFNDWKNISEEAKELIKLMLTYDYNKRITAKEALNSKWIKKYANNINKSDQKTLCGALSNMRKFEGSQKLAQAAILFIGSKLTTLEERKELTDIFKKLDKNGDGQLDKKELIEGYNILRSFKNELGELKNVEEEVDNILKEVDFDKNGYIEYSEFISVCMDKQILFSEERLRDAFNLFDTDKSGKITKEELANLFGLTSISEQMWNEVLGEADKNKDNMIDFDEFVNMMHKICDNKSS
SMILES,growth inhibition [1],inhibition [2],inhibition [3] [%],growth inhibition [4],outcome [5],outcome [6],outcome [7],outcome [8]
COc1ccc(Nc2nc(NCc3cccc(NS(C)(=O)=O)c3)cc(-c3ccc(OC)cc3)n2)cc1,5%,-7%,5,84% (active),inactive,inactive,inactive,inactive
Cc1ccccc1CNc1noc(-c2c(F)cccc2Cl)n1,90% (active),14%,-5,97% (active),inactive,inactive,inactive,inactive
O=C(/C=C/c1ccc(Cl)c(Cl)c1)NCCCCCN1CCC(CCNC(=O)/C=C/c2ccccc2F)CC1,1%,47%,-2,94% (active),inactive,inactive,inactive,inactive
COc1cc(-c2nc3ccc(N4CCN(C)CC4)cc3[nH]2)cc(OC)c1OC,15%,6%,0,87% (active),inactive,inactive,inactive,inactive
CC1(C)C=C(c2ccncc2)c2cc(Cl)ccc2O1,22%,-4%,1,97% (active),inactive,inactive,inactive,inactive
COc1cc(OC)cc(-c2nn(-c3ccc([N+](=O)[O-])cc3Cl)c(=S)n2CC2CCCO2)c1 (stereo not given),98% (active),5%,0,98% (active),inactive,inactive,inactive,inactive
CC(Cc1ccc(OCCN2CCN(c3ccccc3)CC2)cc1)NCC(O)c1cccc(Cl)c1F (stereo not given),56% (active),40%,6,92% (active),inactive,inactive,inactive,inactive
COc1ccc(S(=O)(=O)NCCC2CCN(CCCCCNC(=O)C=Cc3ccc(Cl)c(Cl)c3)CC2)cc1,-2%,36%,5,87% (active),inactive,inactive,inactive,inactive
Cc1ccccc1C1CCN(c2ncc(C(=O)NC3CC3)cc2Cl)CC1,96% (active),22%,-1,96% (active),inactive,inactive,inactive,inactive
C=C[C@]1(C)C[C@@H](OC(=O)NC(=O)C2CCN(C(=O)CSc3ccccc3)CC2)[C@]2(C)[C@H](C)CC[C@]3(CCC(=O)[C@H]32)[C@@H](C)[C@@H]1O,74% (active),-3%,1,93% (active),inactive,inactive,inactive,inactive
CC(OC(=O)c1ccc(C(=O)NCC2CC2)cc1)C(C)(C)C (stereo not given),86% (active),10%,-3,93% (active),inactive,inactive,inactive,inactive
O=C(Nc1cccc(-c2cccc(-c3nc4ccc(C(F)(F)F)cc4[nH]3)c2)c1)c1ccncc1,61% (active),52% (active),4,101% (active),inactive,inactive,inactive,inactive
CC(C)NCc1ccc(-c2ccc(NS(=O)(=O)c3cccc4cccnc34)cc2)cc1,45%,27%,-4,90% (active),inactive,inactive,inactive,inactive
Cc1cccc(-c2nc(Nc3ccncc3)c3ccc([N+](=O)[O-])cc3n2)n1,13%,-9%,-1,87% (active),inactive,inactive,inactive,inactive
O=C(/C=C/c1ccc(Cl)c(Cl)c1)NC1CCC(CN2CCC(c3cc4ccccc4[nH]3)CC2)CC1 (stereo not given),-7%,19%,1,96% (active),inactive,inactive,inactive,inactive
CC(C)(C)[C@@H](Nc1ccc(C#N)c2ccccc12)C(=O)NC1(Cc2ccc(O)cc2)CCCC1,74% (active),14%,0,90% (active),inactive,inactive,inactive,inactive
CCc1ccc(NC(=O)c2cccc(CN3CCCN(CC4CCCCC4)CC3)c2)cc1,41%,62% (active),4,85% (active),inactive,inactive,inactive,inactive
Cc1cc(O)c(C(C)C)cc1C1(c2cc(C(C)C)c(O)cc2C)OC(=O)c2ccccc21,18%,8%,-3,95% (active),inactive,inactive,inactive,inactive
CO/C(=C\C=C\c1cc2cc(Cl)c(Cl)cc2[nH]1)C(=O)NCCCCN1CCN(c2ccccc2OC)CC1,96% (active),55% (active),-1,100% (active),inactive,inactive,inactive,inactive
N#Cc1cccc(Nc2ncc3c(-c4cccc(NC(=O)Cc5cccc(Cl)c5)c4)c[nH]c3n2)c1,95% (active),-1%,-2,101% (active),inactive,inactive,inactive,inactive

SMILES,growth inhibition [1],inhibition [2],inhibition [3] [%],growth inhibition [4],outcome [5],outcome [6],outcome [7],outcome [8]
Fc1ccc2nc(-c3cccc(-c4cccc(CN5CCN(c6cnccn6)CC5)c4)c3)[nH]c2c1,35%,17%,-2,93% (active),inactive,inactive,inactive,inactive
COc1ccc2nccc([C@@H](O)CN3CCC(NC(=O)c4ccc(CN5CCN(c6cccc(C)c6)CC5C)cc4)CC3)c2c1 (stereo not given in full),86% (active),50% (active),4,97% (active),inactive,inactive,inactive,inactive
COc1ccc(Nc2ncc3c(-c4ccc(NC(=O)c5cccc(C(F)(F)F)c5)cc4)c[nH]c3n2)cc1OC,30%,26%,4,89% (active),inactive,inactive,inactive,inactive
O=C(/C=C/c1ccc(Cl)c(Cl)c1)NCCCCCN1CCC(C(=O)Nc2ccc(Cl)c(Cl)c2)CC1,0%,73% (active),-2,98% (active),inactive,inactive,inactive,inactive
Cc1cc(OCCCN2CCC(NS(=O)(=O)c3cccc(Br)c3)CC2)c2ccccc2n1,28%,28%,-2,95% (active),inactive,inactive,inactive,inactive
CS(=O)(=O)c1ccc(-c2cnc(N)c(-c3cccc(CO)c3)c2)cc1,51% (active),-4%,0,98% (active),inactive,inactive,inactive,inactive
Cc1cccn2c(=O)c3cc(C(=O)NCCN4CCOCC4)c(=N)n(CCc4ccccc4)c3nc12,85% (active),13%,1,100% (active),inactive,inactive,inactive,inactive
O=C(Nc1cccc(-c2cccc(-c3nc4ccc(F)cc4[nH]3)c2)c1)c1ccoc1,35%,36%,5,98% (active),inactive,inactive,inactive,inactive
Oc1ccc(Br)cc1-c1nc2ccc(Cl)cc2nc1-c1cc(Br)ccc1O,64% (active),-4%,5,100% (active),inactive,inactive,inactive,inactive
CCn1cc(CN2CCCC(C(=O)Nc3ccc(-c4nc5ccccc5[nH]4)cc3)C2)cn1 (stereo not given),26%,8%,-1,100% (active),inactive,inactive,inactive,inactive
Cc1cc(N[C@@H](Cc2ccccc2)C(=O)NCCOc2ccccc2)nc(NCCOc2ccccc2)n1,24%,-1%,-4,98% (active),inactive,inactive,inactive,inactive
COc1ccc(-c2nc(-c3ccc([N+](=O)[O-])cc3)no2)cc1OC,-5%,14%,-1,96% (active),inactive,inactive,inactive,inactive
NC1CCN(Cc2cccc(-c3ccc(-c4nc5ccc(C(F)(F)F)cc5[nH]4)cc3)c2)C1 (stereo not given),97% (active),21%,-9,99% (active),inactive,inactive,inactive,inactive
C[C@@H]1CN(c2cnn(Cc3ccc(NC(=O)Nc4ccc(F)cc4[N+](=O)[O-])cc3)c(=O)c2Cl)C[C@H](C)N1,10%,4%,-2,89% (active),inactive,inactive,inactive,inactive
Cc1ccc(CCOCCCCCNCC(O)c2cc(Cl)c(N)c(Cl)c2)cc1 (stereo not given),98% (active),10%,-1,99% (active),inactive,inactive,inactive,inactive
O=C(Nc1ccnc2ccccc12)NC1CCN(Cc2ccccc2)CC1,43%,18%,5,96% (active),inactive,inactive,inactive,inactive
CCNc1cc(C(=O)N[C@@H](Cc2ccccc2)[C@H](O)CNC(CC)c2cccc(Cl)c2)cc(N2CCCC2=O)c1 (stereo not given in full),99% (active),12%,-1,97% (active),inactive,inactive,inactive,inactive
Cc1cccc2[nH]c(-c3ccc(-c4cccc(NC(=O)Nc5ccc(F)c(F)c5F)c4)cc3)nc12,89% (active),40%,2,100% (active),inactive,inactive,inactive,inactive
Cc1[nH]nc2ccc(-c3ccc4nccc(N5CCC(N)CC5)c4c3)cc12,100% (active),67% (active),-3,101% (active),inactive,inactive,inactive,inactive
O=C(Nc1cccc(-c2nn3ccccc3c2-c2ccnc(Nc3cccc(C(F)(F)F)c3)n2)c1)c1c(F)cccc1F,91% (active),43%,-2,97% (active),inactive,inactive,inactive,inactive
